Only some compounds are listed: those with a hit (about 6% of all), similar ones and a draw of the others.
D1 ag: agonists of human D1 dopamine receptor. actives 1% (n = 360,000). activation, % at 2 µM. AID 504660. P21728. HEK293 T-REx D1 cells, calcium flux, agonist mode; in the data active means activation above about 30%; further: 0% is about no effect
Target sequence (P21728 whole entry, looked up): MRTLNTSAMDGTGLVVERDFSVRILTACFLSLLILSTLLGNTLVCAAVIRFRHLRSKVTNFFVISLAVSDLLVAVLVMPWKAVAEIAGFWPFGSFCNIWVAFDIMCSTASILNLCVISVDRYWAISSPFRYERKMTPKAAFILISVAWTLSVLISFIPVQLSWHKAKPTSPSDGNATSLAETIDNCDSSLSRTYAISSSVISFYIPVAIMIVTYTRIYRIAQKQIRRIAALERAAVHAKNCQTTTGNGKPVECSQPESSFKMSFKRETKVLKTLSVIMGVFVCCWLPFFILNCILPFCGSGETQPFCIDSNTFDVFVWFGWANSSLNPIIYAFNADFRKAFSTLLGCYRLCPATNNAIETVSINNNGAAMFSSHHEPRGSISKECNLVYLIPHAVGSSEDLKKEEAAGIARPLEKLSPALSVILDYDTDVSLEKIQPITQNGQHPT
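Agonism was scored from calcium flux recorded over 180 s (1 read/s) after pintool compound addition, following a 10-cycle baseline. Cells were inducible force-coupled HEK293 TREx D1, plated overnight at 30 C and loaded with no-wash calcium dye.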
DRD3 agonist: D3 dopamine receptor (human) agonism | P35462 | D3R DiscoveRx beta-arrestin cells, luminescence, 90 min | actives 0.58% (n = 410,000) | AID 652048 | max activation, %; in the data active means max activation above about 30%; further: 0% is about no effect
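Agonist mode: compounds and dopamine controls were applied to plated cells for 90 min at 37 degrees C after an overnight attachment at 1500 cells/well. Luminescent read-out followed 30 - 60 minutes at room temperature with DiscoveRx detection reagent.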
D1 antagonist: blocks dopamine activation of the human D1 receptor; activity change, negative = inhibition, % at 10 µM; actives 3.2% (n = 360,000); HEK293 TREx D1 cells, calcium flux, dopamine EC80; stronger effect = lower value; in the data active means activity change below about -30%; further: on the % scale 0 is the no-effect control and ±100 the full control effect
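Antagonism measured as reduced calcium response to an EC80 dopamine addition following 180 s compound pre-read; cells were inducible HEK293 Trex D1 plated overnight at 30 C, read kinetically at 1 cycle/sec.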
D3 antag: D3 dopamine receptor (human) antagonism; actives 2.5% (n = 360,000); P35462; AID 652054; D3R cells, DiscoveRx beta-arrestin luminescence, antagonist mode; stronger effect = lower value; max response, negative = inhibition, %; in the data active means max response below about -50%; inconclusive means no clear call, values can overlap the other calls; further: on the % scale 0 is the no-effect control and ±100 the full control effect
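Cells expressing the human receptor were seeded at 1500 cells/well, incubated overnight at 37 degrees C in 5% CO2, then exposed to library compounds with dopamine controls for 90 minutes at 37 degrees C before luminescent detection.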
D1 PAM: human D1 dopamine receptor positive modulation. P21728. HEK293 TREx D1 cells, calcium flux, dopamine EC20 potentiation. potentiation, % at 10 µM. actives 0.036% (n = 360,000); in the data active means potentiation above about 30%; further: 0% is about no effect
* marks the source's active call; other numbers are inactive results; ? = inconclusive; · = no result given; ! = not confirmed by another sample.

SMILES	D1 ag	DRD3 agonist	D1 antagonist	D3 antag	D1 PAM
COc1cc(C2C(C#N)=C(N)Oc3cc(O)ccc32)cc2c1OCO2 (centres undefined)	10.3	-2.4	6.6	6.4	-5.8
COc1ccc(N2CCN(CCCNC(=O)Cn3c(=O)c4cccn4c4ccccc43)CC2)cc1	-0.8	-4.7	11.2	-60.3*	-1.1
Cc1ccccc1-n1c(O)c(/C=C/C=Nc2ccccc2)c(=O)[nH]c1=O	40.6*	2.5	-10.3	-14.1	4.7
Cc1cc(Nc2ccc(F)cc2)n2c(nc3ccccc32)c1C#N	17.4	9.8	-0.7	·	1.7
O=C1c2ccccc2N2C(=O)c3ccccc3C2N1Cc1ccco1 (centres undefined)	-0.1	-1.9	-49.8*	-4.1	-3.2
CC(=O)C(N=Nc1ccccc1)(Sc1nnc(-c2ccccc2)n1-c1ccccc1)C(C)=O	8.4	-19.4	-31.9*	-13.8	1.2
O=C(CN1C(=O)CC(c2ccco2)Sc2ccccc21)Nc1cccc(C(F)(F)F)c1 (centres undefined)	21.6	-8.2	-28.9	·	-3.2
CCOC(=O)c1nnn(-c2nonc2N)c1COc1ccc(F)cc1	-0.6	24.6	-16.0	-8.8	-7.2
COc1ccc(Nc2nc(N)c(C(=O)c3ccc(OC)cc3)s2)cc1	13.1	-6.9	17.2	-24.1	7.3
COc1ccc(C)cc1NC(=O)COC(=O)Cc1ccc(-c2ccccc2)cc1	15.3	-1.3	-35.8*	-1.8	0.3
COc1cc2nc(Nc3ccc(C)c(Cl)c3)nc(N)c2cc1OC	-0.8	-9.4	1.8	11.7	-4.0
CCc1ccccc1OCCCN1CCCC1	5.0	-2.0	-26.9	?	-1.0
COC(=O)C(Cc1c[nH]c2ccccc12)NC(=O)CNC(C)=O (centres undefined)	2.4	1.4	0.0	-53.3*	1.5
Oc1c(Cl)cc(Cl)cc1/C=N/Nc1ncc(Br)cn1	2.6	-24.8	-27.6	-106.7*	-13.5
COc1ccc(-c2ccc3oc(-c4ccc(OC)cc4)c(-c4ccc(OC)cc4)c3c2)cc1	·	71.8*	·	14.9	·
COc1cccc(CNS(=O)(=O)c2cc3c(cc2C)NC(=O)CO3)c1	5.7	2.8	-32.4*	15.7	-9.8
COc1ccc(-c2nc3sc(CCNC(=O)c4cc(OC)c(OC)c(OC)c4)c(C)n3n2)cc1	-0.2	-4.0	·	·	-0.1
CCOCCCNC(=O)C(=O)Nc1c2c(nn1-c1ccc(OC)cc1)CSC2	-0.6	2.1	·	·	-1.9
CCn1cc(C(=O)NCc2ccccc2OC)c(=O)c2cc(S(=O)(=O)N3CCCCC3)ccc21	3.9	-16.7	8.6	·	4.9
Cc1cccc(C)c1N1C(=O)CC(N(O)c2ccccc2)C1=O (centres undefined)	5.9	-4.7	-31.0*	-23.3	-7.5
COc1ccc(-n2cc(C(=O)c3cc(Cl)ccc3O)cc(C#N)c2=O)cc1	19.7	-11.3	-34.6*	-21.9	-10.2
CCOC(=O)N1CCC(N2CCN(S(=O)(=O)CC)CC2)CC1	1.2	-5.4	-1.1	-132.9*	-5.5
O=C(Nc1cccc(F)c1)C1CCN(S(=O)(=O)c2ccc3[nH]c4c(c3c2)CCCCC4)CC1	0.9	1.4	-31.6*	·	-1.4
CC1CC(O)CC(C)(C)C1 (centres undefined)	·	0.0	·	·	·
COc1ccc(CN2C(=O)[C@@H]3C(c4ccc(F)cc4)=NO[C@@H]3C2=O)cc1	5.1	-1.0	-37.4*	13.6	-9.2
SMILES	D1 ag	DRD3 agonist	D1 antagonist	D3 antag	D1 PAM
Cc1c(NC(=O)C23CC4CC(CC(C)(C4)C2)C3)c(=O)n(-c2ccccc2)n1C	2.9	4.2	13.6	1.2	-9.2
Cc1ccc(N2CC(NC(=O)c3cccc(Cl)c3)CC2=O)cc1C (centres undefined)	-3.2	-0.5	·	·	-3.1
CC(=O)Nc1ccc(NC(=S)Nc2ccc(Br)cc2)cc1	7.6	3.6	-5.6	8.2	-0.9
Cc1[nH]nc(N2CCCCCC2)c1[N+](=O)[O-]	1.0	0.1	-40.8*	-23.2	-8.6
COc1ccccc1NC(=O)CSc1nc(-c2ccc(C(C)(C)C)cc2)c(C#N)c(=O)[nH]1	6.7	-18.9	2.4	·	3.4
Cn1c2cc(Br)sc2c2cnn(Cc3ccccc3F)c(=O)c21	0.0	·	2.7	·	8.2

Screening data (PubChem)
